Assay results reported in PubChem BioAssay.

target: Tumor necrosis factor receptor superfamily member 10B (Homo sapiens) (UniProt O14763); test: caspase-8 TRAIL sensitization, hit retest, confirmation, cell-based, NB7+caspase-8, with/without TRAIL, luminescence panel (AID 651596); settings: NB7 neuroblastoma + caspase-8, TRAIL sensitization, luminescence viability, with TRAIL, mean of runs, at 10 µM, stronger effect = higher value
Sequence (O14763 whole entry, looked up): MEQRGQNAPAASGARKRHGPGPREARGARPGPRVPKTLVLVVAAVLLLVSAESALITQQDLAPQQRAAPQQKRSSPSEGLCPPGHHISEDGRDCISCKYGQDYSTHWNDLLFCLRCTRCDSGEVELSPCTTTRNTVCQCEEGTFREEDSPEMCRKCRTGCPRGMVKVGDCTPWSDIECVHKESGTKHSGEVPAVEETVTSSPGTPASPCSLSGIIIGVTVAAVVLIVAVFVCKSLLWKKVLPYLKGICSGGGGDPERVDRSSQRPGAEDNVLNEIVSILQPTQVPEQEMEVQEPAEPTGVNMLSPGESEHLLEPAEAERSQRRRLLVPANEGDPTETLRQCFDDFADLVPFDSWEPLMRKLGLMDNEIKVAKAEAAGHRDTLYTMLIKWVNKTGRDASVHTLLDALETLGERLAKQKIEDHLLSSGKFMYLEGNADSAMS

Row | SMILES | activity [%]
1 | Nc1cc2sc(-c3ccc(C(=O)O)cc3)nc2cc1Cl | 52.8
2 | Cc1ccc(NC(=O)CSc2nn(-c3ccccc3)c(=S)s2)cc1S(=O)(=O)N(C)C | 22.1
3 | Cc1nn(-c2ccccc2)c(/N=C/c2ccc(O)cc2)c1-c1ccccc1 | 39.1
4 | COc1cc(OC)cc(C(=O)Nc2nc3ccccc3[nH]2)c1 | 55
5 | O=C(Nc1cccc(O)c1)c1noc2c1CCCCC2 | 66.2
6 | Cc1ccc(-c2cc(C(=O)N/N=C/c3cccnc3)c3ccccc3n2)cc1C | 43.9
7 | COC(=O)c1ccccc1NC(=O)c1nc(S(=O)(=O)Cc2ccccc2)ncc1Cl | 84.1
8 | CCCc1cc(=O)[nH]c(SCC(=O)c2c(N)n(C3CC3)c(=O)[nH]c2=O)n1 | 80.3
9 | COc1ccc(C(=O)NC(=O)Nc2cc(C)ccn2)cc1 | 95.3
10 | O=c1c2sc(-c3ccccc3)cc2nc2n1CCC2 | 46.9
11 | CN(C)CCCNC(=O)C[C@H]1C[C@H](C(=O)N2CCCCC2)[C@@]2(CCc3ccccc3)c3[nH]c4ccc(Cl)cc4c3CCN2C1=O | 35.8
12 | COCCNC(=O)c1c[nH]c2ccc(S(=O)(=O)N3CCc4ccccc43)cc2c1=O | 74.2
13 | O=c1oc2c(O)cccc2cc1-c1nc2ccccc2[nH]1 | 72
14 | Cc1ccc(Nc2nc(N)nc(CCl)n2)c(C)c1 | 98.9
15 | COC(=O)c1c(NC(=O)COc2ccc(Cl)cc2)sc2c1CC(C)(C)NC2(C)C | 81.2
16 | CCc1ccc(C2=NN(C(=O)OC)C(O)(C(F)(F)F)C2)cc1 (stereo not drawn) | 45.8
17 | CCN(CC)c1ccc(NC(=O)c2ccco2)cc1 | 53.6
18 | CCCNC(=O)c1oc2ccc3c(c2c1C)C(=O)CC(C)(C)O3 | 66.1
19 | COc1cccc2c1C(CO)N1C(C#N)C3CC(C(=O)O)C(C1C2)N3C (stereo not drawn) | 59.9
20 | Nc1ccccc1C=C1Cc2ccccc2C1=O | 58.5

Row | SMILES | activity [%]
21 | C/C(=N\NC(=O)c1ccc(Cl)cc1)c1cccs1 | 80.1
22 | C/C(=N\NC(=O)c1ccncc1)c1cccc(NC(=O)c2ccc(C(C)(C)C)cc2)c1 | 85.5
23 | COc1cccc(C=NNc2nnc(NN=Cc3cccc(OC)c3OC)c3ccccc23)c1OC | 83.2
24 | COc1ccccc1N1CCN(C2=Nc3cccc4cccc2c34)CC1 | 63.1
25 | CCOc1ccc(-c2ccc(SCC)nn2)cc1 | 75.4
26 | O=C(CCl)N1CCN(S(=O)(=O)c2ccc3c(c2)CCC3)CC1 | 97.7
27 | CCN1CCN(Cc2ccc(NC(=O)c3ccc(C)c(NC(=O)c4c[nH]c5cc(C(F)(F)F)ccc5c4=O)c3)cc2C(F)(F)F)CC1 | 98.8
28 | Cc1nc2cc(Nc3nnc(-c4ccccc4)c4ccccc34)ccc2n1C | 87.9
29 | CCOc1ccc(C(=O)Nc2nnc(NC(=S)Nc3ccccc3)s2)cc1 | 59.8
30 | COc1ccc(NC(=O)c2cccc(N3C(=O)c4ccc(C(=O)Nc5ccc(OC)c(O)c5)cc4C3=O)c2)cc1O | 71.7
31 | C=CCN1C=CC(=C/C=C(/C#N)C(=O)OCC)C=C1 | 50.2
32 | O=C(Nc1ccccc1NC(=O)c1c(F)c(F)c(F)c(F)c1F)c1c(F)c(F)c(F)c(F)c1F | 90.2
33 | O=C(Nc1nc(-c2ccccn2)cs1)C12CC3CC(CC(O)(C3)C1)C2 | 66.8
34 | Cc1ccc(OCc2nc(-c3ccccn3)no2)c(Br)c1 | 59.6
35 | Cc1nc(-c2ccc(NC(=O)CC(C)C)cc2)cs1 | 51.7
36 | Oc1ccccc1-c1n[nH]c(-c2ccccc2O)n1 | 47.8
37 | O=C(Nc1nc2cc3c(cc2s1)OCCO3)c1cccs1 | 66.6
38 | COc1ccc2cc(-c3ccccc3)ncc2c1 | 63.8
39 | CCCCN(CC)CCCNC(=O)C1c2ccccc2C(=O)N(C)C1c1cn(C)c2ccccc12 (stereo not drawn) | 71.8

tested on: not listed separately; test: as above; settings: NB7 neuroblastoma + caspase-8, without TRAIL, luminescence viability, without TRAIL, mean of runs, at 10 µM; in the data active = activity above about 50%; inactive = the rest

Row | SMILES | activity [%]
40 | Nc1cc2sc(-c3ccc(C(=O)O)cc3)nc2cc1Cl | 42.5
41 | Cc1ccc(NC(=O)CSc2nn(-c3ccccc3)c(=S)s2)cc1S(=O)(=O)N(C)C | 17.6
42 | Cc1nn(-c2ccccc2)c(/N=C/c2ccc(O)cc2)c1-c1ccccc1 | 13.9
43 | COc1cc(OC)cc(C(=O)Nc2nc3ccccc3[nH]2)c1 | 56.8
44 | O=C(Nc1cccc(O)c1)c1noc2c1CCCCC2 | 61
45 | Cc1ccc(-c2cc(C(=O)N/N=C/c3cccnc3)c3ccccc3n2)cc1C | 35
46 | COC(=O)c1ccccc1NC(=O)c1nc(S(=O)(=O)Cc2ccccc2)ncc1Cl | 99.6
47 | CCCc1cc(=O)[nH]c(SCC(=O)c2c(N)n(C3CC3)c(=O)[nH]c2=O)n1 | 88.8
48 | COc1ccc(C(=O)NC(=O)Nc2cc(C)ccn2)cc1 | 95.4
49 | O=c1c2sc(-c3ccccc3)cc2nc2n1CCC2 | 50
50 | CN(C)CCCNC(=O)C[C@H]1C[C@H](C(=O)N2CCCCC2)[C@@]2(CCc3ccccc3)c3[nH]c4ccc(Cl)cc4c3CCN2C1=O | 82.6
51 | COCCNC(=O)c1c[nH]c2ccc(S(=O)(=O)N3CCc4ccccc43)cc2c1=O | 82.7
52 | O=c1oc2c(O)cccc2cc1-c1nc2ccccc2[nH]1 | 68.8
53 | Cc1ccc(Nc2nc(N)nc(CCl)n2)c(C)c1 | 98.6
54 | COC(=O)c1c(NC(=O)COc2ccc(Cl)cc2)sc2c1CC(C)(C)NC2(C)C | 93.9
55 | CCc1ccc(C2=NN(C(=O)OC)C(O)(C(F)(F)F)C2)cc1 (stereo not drawn) | 59
56 | CCN(CC)c1ccc(NC(=O)c2ccco2)cc1 | 50.3
57 | CCCNC(=O)c1oc2ccc3c(c2c1C)C(=O)CC(C)(C)O3 | 68.4
58 | COc1cccc2c1C(CO)N1C(C#N)C3CC(C(=O)O)C(C1C2)N3C (stereo not drawn) | 83.8
59 | Nc1ccccc1C=C1Cc2ccccc2C1=O | 50

Row | SMILES | activity [%]
60 | C/C(=N\NC(=O)c1ccc(Cl)cc1)c1cccs1 | 81.4
61 | C/C(=N\NC(=O)c1ccncc1)c1cccc(NC(=O)c2ccc(C(C)(C)C)cc2)c1 | 81.6
62 | COc1cccc(C=NNc2nnc(NN=Cc3cccc(OC)c3OC)c3ccccc23)c1OC | 75
63 | COc1ccccc1N1CCN(C2=Nc3cccc4cccc2c34)CC1 | 58.2
64 | CCOc1ccc(-c2ccc(SCC)nn2)cc1 | 71.5
65 | O=C(CCl)N1CCN(S(=O)(=O)c2ccc3c(c2)CCC3)CC1 | 97.1
66 | CCN1CCN(Cc2ccc(NC(=O)c3ccc(C)c(NC(=O)c4c[nH]c5cc(C(F)(F)F)ccc5c4=O)c3)cc2C(F)(F)F)CC1 | 98.8
67 | Cc1nc2cc(Nc3nnc(-c4ccccc4)c4ccccc34)ccc2n1C | 83.9
68 | CCOc1ccc(C(=O)Nc2nnc(NC(=S)Nc3ccccc3)s2)cc1 | 61.6
69 | COc1ccc(NC(=O)c2cccc(N3C(=O)c4ccc(C(=O)Nc5ccc(OC)c(O)c5)cc4C3=O)c2)cc1O | 85.6
70 | C=CCN1C=CC(=C/C=C(/C#N)C(=O)OCC)C=C1 | 41.9
71 | O=C(Nc1ccccc1NC(=O)c1c(F)c(F)c(F)c(F)c1F)c1c(F)c(F)c(F)c(F)c1F | 96.2
72 | O=C(Nc1nc(-c2ccccn2)cs1)C12CC3CC(CC(O)(C3)C1)C2 | 78.4
73 | Cc1ccc(OCc2nc(-c3ccccn3)no2)c(Br)c1 | 56.6
74 | Cc1nc(-c2ccc(NC(=O)CC(C)C)cc2)cs1 | 55.5
75 | Oc1ccccc1-c1n[nH]c(-c2ccccc2O)n1 | 48.6
76 | O=C(Nc1nc2cc3c(cc2s1)OCCO3)c1cccs1 | 64.6
77 | COc1ccc2cc(-c3ccccc3)ncc2c1 | 63.7
78 | CCCCN(CC)CCCNC(=O)C1c2ccccc2C(=O)N(C)C1c1cn(C)c2ccccc12 (stereo not drawn) | 69.7
